Test results published in the supplement of paper PMC11732987, “Enantioselective OTUD7B fragment discovery through chemoproteomics screening and high-throughput optimisation” (Communications Chemistry, 2025).

Key:
Assay in all cases: log2 ratio of Biotin-Ahx-Ub-VS probe labelling (fragment/DMSO); higher = less target engagement (more negative = stronger competition), active = hit call of the paper (q ≤ 0.05, log2 ratio ≤ -1)
Settings in all cases: compound concentration: 200 uM; treatment time: 3 h
USP19 = biological target: T1, USP19 (UniProt O94966)
T1 sequence (whole entry): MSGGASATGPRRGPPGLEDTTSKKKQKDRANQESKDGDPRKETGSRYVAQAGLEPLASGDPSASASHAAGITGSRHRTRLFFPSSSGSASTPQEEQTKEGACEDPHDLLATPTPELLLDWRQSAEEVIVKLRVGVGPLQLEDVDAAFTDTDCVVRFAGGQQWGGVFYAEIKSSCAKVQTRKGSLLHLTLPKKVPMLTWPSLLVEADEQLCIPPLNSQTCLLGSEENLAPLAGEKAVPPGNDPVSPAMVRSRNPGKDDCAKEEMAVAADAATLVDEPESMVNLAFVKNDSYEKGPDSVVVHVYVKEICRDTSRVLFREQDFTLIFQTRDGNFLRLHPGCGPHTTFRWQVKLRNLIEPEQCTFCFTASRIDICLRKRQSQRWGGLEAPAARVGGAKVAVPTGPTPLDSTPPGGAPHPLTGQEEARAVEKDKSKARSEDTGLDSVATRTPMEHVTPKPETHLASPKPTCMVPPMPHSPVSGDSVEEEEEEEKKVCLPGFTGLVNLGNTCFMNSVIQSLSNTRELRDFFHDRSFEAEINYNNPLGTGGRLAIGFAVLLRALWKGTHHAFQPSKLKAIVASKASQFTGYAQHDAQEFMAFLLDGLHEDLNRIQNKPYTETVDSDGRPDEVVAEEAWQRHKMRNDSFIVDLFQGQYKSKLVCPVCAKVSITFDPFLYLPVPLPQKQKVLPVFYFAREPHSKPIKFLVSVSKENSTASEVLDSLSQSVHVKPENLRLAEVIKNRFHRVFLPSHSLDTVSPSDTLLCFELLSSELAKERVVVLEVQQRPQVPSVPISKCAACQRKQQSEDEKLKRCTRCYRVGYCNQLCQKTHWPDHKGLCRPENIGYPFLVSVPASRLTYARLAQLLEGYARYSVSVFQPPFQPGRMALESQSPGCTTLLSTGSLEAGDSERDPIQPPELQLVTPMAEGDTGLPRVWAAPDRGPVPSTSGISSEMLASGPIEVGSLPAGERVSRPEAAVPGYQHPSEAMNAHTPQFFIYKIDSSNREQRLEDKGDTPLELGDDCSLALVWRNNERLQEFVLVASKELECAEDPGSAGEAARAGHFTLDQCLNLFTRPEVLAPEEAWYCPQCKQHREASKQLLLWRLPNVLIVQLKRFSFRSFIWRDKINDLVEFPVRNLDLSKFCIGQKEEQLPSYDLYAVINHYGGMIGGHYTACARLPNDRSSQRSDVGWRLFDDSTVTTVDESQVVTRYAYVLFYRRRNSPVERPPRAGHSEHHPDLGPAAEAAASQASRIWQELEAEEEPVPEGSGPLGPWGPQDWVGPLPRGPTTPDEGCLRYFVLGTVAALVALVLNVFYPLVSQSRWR
Summary of the method: (§1)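 HEK293T lysate, 495 µg per sample in Tris/CHAPS/IGEPAL buffer with protease inhibitors, was treated in triplicate with fragment at 200 µM or vehicle for 3 h and then with Biotin-Ahx-Ub-VS at 0.5 µM final for 1 h. Labelled DUBs were NeutrAvidin-enriched, digested with LysC and trypsin, and run by diaPASEF LC-MS/MS. Spectronaut label-free quantities were global-median-normalised, and values are average log2 fragment/vehicle ratios by unpaired t-test on proteins with ≥2 unique peptides.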

USP22 = biological target: T2, USP22 (UniProt Q9UPT9)
T2 sequence (whole entry): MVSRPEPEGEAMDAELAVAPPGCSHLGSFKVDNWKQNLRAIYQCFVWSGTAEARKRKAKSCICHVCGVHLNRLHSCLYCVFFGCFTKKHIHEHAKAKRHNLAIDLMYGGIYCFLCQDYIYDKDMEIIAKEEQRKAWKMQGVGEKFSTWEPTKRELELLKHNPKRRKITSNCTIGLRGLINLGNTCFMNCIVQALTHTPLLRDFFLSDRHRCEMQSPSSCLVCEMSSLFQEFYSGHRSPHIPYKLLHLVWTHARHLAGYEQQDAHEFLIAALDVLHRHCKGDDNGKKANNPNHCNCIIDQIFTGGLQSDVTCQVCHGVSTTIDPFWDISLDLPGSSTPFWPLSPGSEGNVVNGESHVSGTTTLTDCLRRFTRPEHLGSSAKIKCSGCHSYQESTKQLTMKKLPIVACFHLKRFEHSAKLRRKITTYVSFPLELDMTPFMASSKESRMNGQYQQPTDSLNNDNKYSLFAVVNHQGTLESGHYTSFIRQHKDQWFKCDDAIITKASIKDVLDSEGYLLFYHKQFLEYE
Summary of the method: as §1

USP24 = USP24 (UniProt Q9UPU5)
Summary of the method: as §1

USP25 = biological target: T3, USP25 (UniProt Q9UHP3)
T3 sequence (whole entry): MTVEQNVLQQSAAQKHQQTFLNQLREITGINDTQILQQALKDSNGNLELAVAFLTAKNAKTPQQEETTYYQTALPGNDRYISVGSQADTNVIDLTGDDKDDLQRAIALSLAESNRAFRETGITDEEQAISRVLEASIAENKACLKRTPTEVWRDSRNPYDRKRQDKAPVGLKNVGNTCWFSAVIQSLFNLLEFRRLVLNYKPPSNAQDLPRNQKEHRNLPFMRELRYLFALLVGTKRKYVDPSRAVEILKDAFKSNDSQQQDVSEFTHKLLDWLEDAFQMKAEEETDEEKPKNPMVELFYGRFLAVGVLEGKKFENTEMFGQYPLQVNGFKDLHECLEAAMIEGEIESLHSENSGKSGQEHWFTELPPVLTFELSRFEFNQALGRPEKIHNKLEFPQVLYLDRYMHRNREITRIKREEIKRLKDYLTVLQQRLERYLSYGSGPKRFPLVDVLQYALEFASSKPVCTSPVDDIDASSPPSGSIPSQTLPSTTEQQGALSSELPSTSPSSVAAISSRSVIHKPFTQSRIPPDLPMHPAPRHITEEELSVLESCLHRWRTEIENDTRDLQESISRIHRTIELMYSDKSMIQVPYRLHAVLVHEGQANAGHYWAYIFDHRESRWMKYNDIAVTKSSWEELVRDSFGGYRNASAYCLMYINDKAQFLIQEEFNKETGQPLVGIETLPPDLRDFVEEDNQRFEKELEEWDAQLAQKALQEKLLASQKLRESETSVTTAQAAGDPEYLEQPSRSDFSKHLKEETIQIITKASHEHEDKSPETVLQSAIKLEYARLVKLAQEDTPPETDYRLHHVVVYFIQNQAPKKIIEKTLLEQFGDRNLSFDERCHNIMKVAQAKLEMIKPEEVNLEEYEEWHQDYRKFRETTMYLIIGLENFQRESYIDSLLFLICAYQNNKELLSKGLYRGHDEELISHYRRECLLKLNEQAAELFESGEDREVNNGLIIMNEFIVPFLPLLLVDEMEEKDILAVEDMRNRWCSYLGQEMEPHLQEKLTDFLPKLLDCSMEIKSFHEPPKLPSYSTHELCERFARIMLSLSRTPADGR
Summary of the method: as §1

USP28 = biological target: T4, USP28 (UniProt Q96RU2)
T4 sequence (whole entry): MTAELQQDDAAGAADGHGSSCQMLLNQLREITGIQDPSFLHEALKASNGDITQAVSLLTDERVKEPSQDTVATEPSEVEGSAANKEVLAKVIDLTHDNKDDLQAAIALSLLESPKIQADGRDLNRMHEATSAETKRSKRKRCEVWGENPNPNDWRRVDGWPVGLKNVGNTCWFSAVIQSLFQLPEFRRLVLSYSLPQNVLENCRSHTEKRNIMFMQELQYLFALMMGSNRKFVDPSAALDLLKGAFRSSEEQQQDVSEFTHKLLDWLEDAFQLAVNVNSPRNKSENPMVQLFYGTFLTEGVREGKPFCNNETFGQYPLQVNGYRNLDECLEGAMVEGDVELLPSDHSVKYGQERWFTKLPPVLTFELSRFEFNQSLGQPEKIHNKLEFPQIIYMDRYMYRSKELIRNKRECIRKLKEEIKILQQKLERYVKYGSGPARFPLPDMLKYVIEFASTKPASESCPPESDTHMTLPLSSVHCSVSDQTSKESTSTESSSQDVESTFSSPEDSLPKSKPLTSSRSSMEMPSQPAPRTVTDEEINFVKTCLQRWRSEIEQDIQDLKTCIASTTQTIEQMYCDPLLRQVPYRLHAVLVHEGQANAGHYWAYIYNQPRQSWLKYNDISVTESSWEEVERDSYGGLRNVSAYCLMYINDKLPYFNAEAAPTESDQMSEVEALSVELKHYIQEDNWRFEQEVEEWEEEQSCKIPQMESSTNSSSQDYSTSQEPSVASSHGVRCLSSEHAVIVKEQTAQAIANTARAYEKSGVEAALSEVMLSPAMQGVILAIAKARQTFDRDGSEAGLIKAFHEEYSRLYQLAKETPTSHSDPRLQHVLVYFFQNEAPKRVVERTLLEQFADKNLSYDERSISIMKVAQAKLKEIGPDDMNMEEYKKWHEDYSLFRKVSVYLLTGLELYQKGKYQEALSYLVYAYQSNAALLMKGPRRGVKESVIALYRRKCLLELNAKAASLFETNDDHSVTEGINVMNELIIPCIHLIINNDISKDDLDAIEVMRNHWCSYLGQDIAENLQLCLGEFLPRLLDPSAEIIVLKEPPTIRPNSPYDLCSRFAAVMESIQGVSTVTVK
Summary of the method: as §1

Measured: log2 ratio of Biotin-Ahx-Ub-VS probe labelling

USP24, sequence (Q9UPU5 whole entry): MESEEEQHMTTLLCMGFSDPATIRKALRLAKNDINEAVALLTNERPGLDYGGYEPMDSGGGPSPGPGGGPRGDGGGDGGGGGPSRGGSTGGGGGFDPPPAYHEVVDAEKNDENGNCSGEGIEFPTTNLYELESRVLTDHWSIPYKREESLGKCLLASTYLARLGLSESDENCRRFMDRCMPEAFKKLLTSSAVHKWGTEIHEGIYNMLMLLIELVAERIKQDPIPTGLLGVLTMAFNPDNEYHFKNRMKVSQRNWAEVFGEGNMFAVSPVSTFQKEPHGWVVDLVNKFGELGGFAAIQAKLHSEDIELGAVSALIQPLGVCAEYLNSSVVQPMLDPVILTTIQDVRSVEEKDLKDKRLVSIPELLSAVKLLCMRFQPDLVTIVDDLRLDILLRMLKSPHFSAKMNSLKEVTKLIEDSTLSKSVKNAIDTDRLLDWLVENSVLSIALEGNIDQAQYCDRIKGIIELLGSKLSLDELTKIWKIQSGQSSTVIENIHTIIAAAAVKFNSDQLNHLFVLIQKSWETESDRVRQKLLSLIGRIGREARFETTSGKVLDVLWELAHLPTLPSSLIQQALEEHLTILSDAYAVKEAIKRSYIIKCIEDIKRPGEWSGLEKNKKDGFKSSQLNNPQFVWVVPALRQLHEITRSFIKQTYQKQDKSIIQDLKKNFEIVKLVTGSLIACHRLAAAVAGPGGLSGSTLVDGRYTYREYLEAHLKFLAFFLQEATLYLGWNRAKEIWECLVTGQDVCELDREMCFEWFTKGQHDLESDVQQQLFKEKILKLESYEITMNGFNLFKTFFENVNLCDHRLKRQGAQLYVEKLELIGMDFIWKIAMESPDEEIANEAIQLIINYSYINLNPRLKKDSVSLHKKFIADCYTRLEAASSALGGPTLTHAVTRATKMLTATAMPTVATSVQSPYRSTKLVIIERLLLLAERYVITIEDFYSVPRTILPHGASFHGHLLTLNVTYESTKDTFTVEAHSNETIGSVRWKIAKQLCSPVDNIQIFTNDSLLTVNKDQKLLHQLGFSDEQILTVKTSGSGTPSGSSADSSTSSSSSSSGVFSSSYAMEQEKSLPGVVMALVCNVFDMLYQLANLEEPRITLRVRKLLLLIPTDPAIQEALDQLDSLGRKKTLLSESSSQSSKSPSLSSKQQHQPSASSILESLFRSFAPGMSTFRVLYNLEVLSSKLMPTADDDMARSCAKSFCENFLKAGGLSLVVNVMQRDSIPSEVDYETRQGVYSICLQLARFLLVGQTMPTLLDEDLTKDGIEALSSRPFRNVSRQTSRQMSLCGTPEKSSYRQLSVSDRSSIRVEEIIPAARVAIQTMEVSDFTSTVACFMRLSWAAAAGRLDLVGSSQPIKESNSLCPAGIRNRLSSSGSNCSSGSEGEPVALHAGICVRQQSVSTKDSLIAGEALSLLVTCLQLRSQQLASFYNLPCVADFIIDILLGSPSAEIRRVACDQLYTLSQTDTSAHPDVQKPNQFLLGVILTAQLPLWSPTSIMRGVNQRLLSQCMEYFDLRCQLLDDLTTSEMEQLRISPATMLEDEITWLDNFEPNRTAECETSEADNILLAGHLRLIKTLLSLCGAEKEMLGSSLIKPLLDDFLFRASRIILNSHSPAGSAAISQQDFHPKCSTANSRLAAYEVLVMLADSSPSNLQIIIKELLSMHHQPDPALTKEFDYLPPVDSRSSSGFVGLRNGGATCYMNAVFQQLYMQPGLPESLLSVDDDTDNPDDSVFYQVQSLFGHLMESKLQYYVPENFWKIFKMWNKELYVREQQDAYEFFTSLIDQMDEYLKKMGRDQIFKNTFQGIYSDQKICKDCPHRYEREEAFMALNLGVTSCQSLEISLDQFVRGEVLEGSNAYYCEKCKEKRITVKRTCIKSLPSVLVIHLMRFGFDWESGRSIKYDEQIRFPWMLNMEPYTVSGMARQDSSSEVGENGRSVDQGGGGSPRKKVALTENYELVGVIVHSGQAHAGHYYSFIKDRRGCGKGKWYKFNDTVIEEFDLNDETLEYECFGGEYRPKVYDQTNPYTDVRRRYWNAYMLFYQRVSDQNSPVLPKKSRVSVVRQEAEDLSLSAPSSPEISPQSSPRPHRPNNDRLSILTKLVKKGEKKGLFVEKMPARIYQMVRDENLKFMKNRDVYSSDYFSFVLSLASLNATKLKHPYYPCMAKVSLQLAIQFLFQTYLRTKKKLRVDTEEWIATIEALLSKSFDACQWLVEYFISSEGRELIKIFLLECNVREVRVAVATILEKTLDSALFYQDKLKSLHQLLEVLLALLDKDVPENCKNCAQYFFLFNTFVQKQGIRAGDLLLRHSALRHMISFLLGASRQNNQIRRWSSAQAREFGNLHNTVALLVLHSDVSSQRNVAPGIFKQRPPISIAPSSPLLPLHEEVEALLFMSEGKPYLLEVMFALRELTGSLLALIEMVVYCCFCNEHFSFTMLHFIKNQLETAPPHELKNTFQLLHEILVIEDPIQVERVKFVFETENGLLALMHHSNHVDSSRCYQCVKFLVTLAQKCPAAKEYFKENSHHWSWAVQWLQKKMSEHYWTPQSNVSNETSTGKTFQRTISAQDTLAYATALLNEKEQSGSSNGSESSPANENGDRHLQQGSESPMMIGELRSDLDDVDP

O=C(O)C1Cc2ccccc2CN1C(=O)CCl (stereo not given)
inactive: USP19 -0.32 | USP22 0.112 | USP24 -0.348 | USP25 -0.37 | USP28 -0.576
